# rCAG binder – r(CAG) repeat RNA binding; inhibition, % at 3 µM; 370,000 tested, 1.3% active; TO-PRO-1 dye displacement fluorescence;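 active means inhibition above the plate cutoff, the mean of all test compounds on that plate plus 3 SD, cut at about 35% in these data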;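 further: 0% = DMSO alone and 100% = 100 µM mitoxantrone as full dye displacement; higher means more dye released from RNA so lower well fluorescence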
# PRMT1 FP inh – inhibitors of human PRMT1; AID 652257; inhibition, % at 2.79 µM; Q99873; 370,000 tested, 1.3% active; recombinant PRMT1, activity-based probe fluorescence polarization;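 active means inhibition above about 21% made by adding two undisclosed values, limit read from the data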
# UHRF1 MBD2 ctr – blocks human UHRF1 binding to methylated DNA. inhibition, % at 4.4 µM. Q96T88. UHRF1 binding to methylated oligo, TR-FRET. 370,000 tested, 0.75% active; in the data active means inhibition above about 21%;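 further: UHRF1 SRA domain binding a hemimethylated CpG hairpin DNA probe; 0% = median of test compound wells and 100% = reference inhibitor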
# Target sequence (Q96T88 whole entry, looked up, the tested form may be a part): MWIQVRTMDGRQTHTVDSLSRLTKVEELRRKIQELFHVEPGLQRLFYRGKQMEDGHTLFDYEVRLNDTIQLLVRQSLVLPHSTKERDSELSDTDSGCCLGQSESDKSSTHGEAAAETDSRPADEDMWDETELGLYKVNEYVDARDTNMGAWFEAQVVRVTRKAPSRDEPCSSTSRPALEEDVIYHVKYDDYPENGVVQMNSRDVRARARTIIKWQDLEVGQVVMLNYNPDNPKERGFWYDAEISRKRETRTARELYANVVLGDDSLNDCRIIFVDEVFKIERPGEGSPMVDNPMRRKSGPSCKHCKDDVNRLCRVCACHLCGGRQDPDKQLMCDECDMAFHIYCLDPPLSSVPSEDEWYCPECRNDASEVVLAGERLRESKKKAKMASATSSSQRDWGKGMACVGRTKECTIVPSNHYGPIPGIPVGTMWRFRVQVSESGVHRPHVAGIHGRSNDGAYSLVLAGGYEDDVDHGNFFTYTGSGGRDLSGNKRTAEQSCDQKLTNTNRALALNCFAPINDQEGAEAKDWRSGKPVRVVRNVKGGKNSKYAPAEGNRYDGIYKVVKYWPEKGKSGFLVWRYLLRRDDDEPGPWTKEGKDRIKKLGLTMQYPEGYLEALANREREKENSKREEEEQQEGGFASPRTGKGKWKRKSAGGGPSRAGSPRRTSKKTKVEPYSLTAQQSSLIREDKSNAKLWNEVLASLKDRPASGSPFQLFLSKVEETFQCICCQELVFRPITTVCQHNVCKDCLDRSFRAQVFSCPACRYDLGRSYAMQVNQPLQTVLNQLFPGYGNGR
# LEDGF integ inh – blocks HIV-1 LEDGF/p75-dependent DNA integration; TR-FRET IN-LEDGF/p75 DNA integration, Eu/Cy5; inhibition, % at 3.7 µM; 370,000 tested, 0.64% active; AID 743269;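 active means inhibition above the screen-wide mean plus 3 SD, cut at about 13% in these data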;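 further: signal is the Cy5 over europium emission ratio at 671 and 618 nm; 0% = plate median of compound wells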
# ABHD5-PLIN5 inh – inhibitors of human ABHD5-perilipin-5 interaction. Q00G26+Q8WTS1. Split G. princeps luciferase complementation, luminescence, 4 h. inhibition, % at 4 µM. AID 602281. 360,000 tested, 0.78% active;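 active means inhibition above the mean inhibition across every tested compound plus 3 SD, cut at about 22% in these data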;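 further: 0% = DMSO only wells and the 100% control is not disclosed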
# MBD2 inh – blocks human MBD2 binding to methylated DNA; AID 686964; inhibition, % at 4.4 µM; 370,000 tested, 0.31% active; Q9UBB5; TR-FRET, MBD2 binding to methylated oligonucleotide; in the data active means inhibition above about 13%
# rCAG bind conf – r(CAG) RNA repeat binding, confirmation; AID 652065; TO-PRO-1 dye displacement fluorescence; inhibition, % at 3 µM; shares compounds with rCAG binder; 4,300 tested, 70% active;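 active means inhibition above a per-plate cutoff, the mean inhibition of sample wells plus 3 SD, cut at about 35% in these data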;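 further: loss of TO-PRO-1 fluorescence as compound displaces dye from 1x1 AA loop RNA; 0% = DMSO only wells and 100% = 100 µM mitoxantrone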
# dCAG dye counter – disrupts DNA CAG TO-PRO-1 complex, flagging rCAG hits; shares compounds with rCAG binder; d(CAG) DNA oligo TO-PRO-1 dye displacement, fluorescence; inhibition, % at 3 µM; 4,300 tested, 94% active; AID 652068;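 active means inhibition above its plate's cutoff, the mean test-well inhibition plus 3 SD, cut at about 4.8% in these data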;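 further: 0% = DNA dye mix with DMSO and 100% = 100 µM mitoxantrone; hits displace the dye from DNA and so lower well fluorescence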
# * hit, by the source's call; nt = no result shown. Shown are actives, neighbours in structure and some others; about 4.1% of the full set was active somewhere.
SMILES,rCAG binder,PRMT1 FP inh,UHRF1 MBD2 ctr,LEDGF integ inh,ABHD5-PLIN5 inh,MBD2 inh,rCAG bind conf,dCAG dye counter
NS(=O)(=O)c1ccc(N/N=C/c2cn(-c3ccccc3)nc2-c2cccs2)cc1,35.6*,2.0,0.8,1.4,1.4,5.6,24.6,14.8*
O=C(Nc1ccc(S(=O)(=O)Nc2nccs2)cc1)c1cccc(N2C(=O)c3ccccc3C2=O)c1,68.9*,5.4,4.8,-1.4,0.1,7.8,58.2*,23.3*
CCCCN1CN2Cc3cc(F)ccc3C2CS1(=O)=O (configuration not stated),3.4,-1.0,-4.2,-4.7,nt,-5.6,nt,nt
Cc1cc(OCC(=O)N[C@@H](CSCc2ccccc2)C(=O)O)c2c(C)c(C)c(=O)oc2c1,49.3*,-1.6,1.9,6.1,3.3,3.9,53.6*,12.7*
COc1ccccc1N1C(=O)CC(N(O)c2ccccc2)C1=O (configuration not stated),3.7,-0.2,1.6,2.1,-5.2,2.5,nt,nt
Cc1oc2c(c(C)cc3oc(=O)c(CC(=O)N[C@@H](CC(C)C)C(=O)O)c(C)c32)c1C,43.3*,-1.7,-4.6,5.4,-2.9,-11.8,33.1,6.3*
NS(=O)(=O)c1cccc(NC(=O)CSc2nc3nc(-c4cccs4)cc(C(F)(F)F)c3c(=O)[nH]2)c1,49.6*,4.3,-0.2,-3.4,1.2,-5.2,77.2*,44.8*
C=CCN1[C@H](C)[C@H](c2ccccc2)Oc2cc(Br)ccc2S1(=O)=O,5.2,5.3,-2.4,-2.5,nt,3.0,nt,nt
COc1ccc(NC(=O)CSc2nnc(NC(C)=O)s2)c([N+](=O)[O-])c1,55.3*,-1.7,1.6,0.1,-4.5,3.1,2.2,0.3
CCOC(=O)CSc1nsc(SCC(=O)OCC)c1C#N,-5.2,-1.0,0.3,-2.1,1.7,2.2,nt,nt
O=C(O)c1cccc(Nc2nc(-c3ccc([N+](=O)[O-])cc3)nc3ccccc23)c1,1.9,6.1,4.6,-1.1,-5.0,3.6,nt,nt
O=[N+]([O-])c1ccc2nc(NS(=O)(=O)c3ccc(Cl)cc3)sc2c1,72.2*,-1.2,-1.8,3.9,-3.1,-1.4,75.7*,28.5*
CCc1ccc([C@@H]2CC=C(C(=O)O)[C@H](c3ccccc3F)N2S(=O)(=O)c2ccc(C)cc2)cc1,68.8*,-0.6,-4.0,1.7,-5.3,3.0,72.8*,34.7*
COC(=O)[C@]12C[C@H](CC(=O)NCCc3ccccc3OC)C(=O)N(Cc3ccc(Cl)cc3Cl)C1=C[C@H](C(C)C)O[C@@H]2C1CC1,9.0,-1.5,-1.1,3.0,nt,-4.3,nt,nt
O=C(NCC1CCN(C(=O)C(=O)c2cc3ccccc3o2)CC1)c1ccc2c(c1)OCC2,3.5,-2.2,-3.0,2.3,nt,-5.1,nt,nt
COc1ccc(-c2csc(NC(=S)NC(=O)/C=C/c3ccco3)n2)cc1Br,66.8*,4.5,1.7,1.6,0.0,4.1,33.5,16.3*
CCc1cc2c(nc1CC)CCCN2Cc1ccccc1C(F)(F)F,5.1,-1.7,-1.0,10.4,nt,-7.0,nt,nt
O=C(Nc1nc2ncccn2c1-c1ccc(C(F)(F)F)cc1)c1ccc(F)cc1,0.6,-1.0,-1.6,-2.1,nt,-4.6,nt,nt
COc1cc([C@@H]2CC=C(C(=O)O)[C@H](c3cccc(Cl)c3)N2S(=O)(=O)c2ccc(C)cc2)cc(OC)c1OC,44.7*,2.6,3.0,-0.3,0.9,4.7,44.7*,10.3*
C=CCn1c(SCC(=O)Nc2ccccc2-c2ccccc2)nnc1-c1ccccc1,2.5,-5.8,2.9,1.6,nt,1.5,nt,nt
Cn1c2ccccc2c2cc(/C=N/NC(=O)c3cc(O)ccc3O)ccc21,66.0*,18.6,11.3,41.9*,-5.7,5.8,62.1*,30.8*
c1ccc(-c2cnc(SCCN3CCOCC3)n2CC2CCCO2)cc1 (configuration not stated),-8.6,1.5,-1.2,4.2,-1.1,2.6,nt,nt
CCOC(=O)C1=C(C(=O)OCC)C2N(Cc3ccc(Br)cc3)c3ccccc3[C@@]23C[C@@H](C(=O)OC)N(S(=O)(=O)c2ccc(Br)cc2)C3=N1 (some centres not stated),10.3,1.4,-1.2,-2.5,nt,-2.0,nt,nt
C#CCNC(=O)C[C@H]1C[C@@]2(C(=O)OC)C(=C[C@H](C(C)(C)C)O[C@@H]2C)N(CCC2=CCCCC2)C1=O,-0.6,-0.3,0.7,-2.5,nt,4.4,nt,nt
Cc1ccc(S(=O)(=O)NC(=O)c2cc(C)n(-c3cc(S(=O)(=O)N4CCOCC4)ccc3N3CCCC3)c2C)cc1,36.2*,5.3,-2.1,-2.9,1.1,0.3,49.1*,15.3*
SMILES,rCAG binder,PRMT1 FP inh,UHRF1 MBD2 ctr,LEDGF integ inh,ABHD5-PLIN5 inh,MBD2 inh,rCAG bind conf,dCAG dye counter
Cc1ccccc1CS(=O)(=O)Cc1ccc(C(=O)Nc2cccc(Cl)c2F)o1,5.7,-3.5,0.2,-0.2,nt,-8.8,nt,nt
N#Cc1c(-c2cccs2)nc(SCC(=O)c2cccs2)[nH]c1=O,79.4*,3.6,0.5,0.0,5.0,1.7,64.7*,29.1*
COc1ccc(CNC(=O)COC(=O)c2cc(C)nc3ccccc23)cc1,3.0,-2.4,-0.8,-3.2,2.5,-4.0,nt,nt
COc1cc(NC(=O)c2ccccc2)c(OC)cc1NC(=O)CSc1[nH]c(=O)cc(C)c1C#N,8.2,-1.7,-2.9,3.3,-4.6,-0.4,nt,nt
Cc1ccccc1S(=O)(=O)NC(=O)C1(C)CCN1C(=O)Cc1ccc(C(C)(C)C)cc1 (configuration not stated),40.4*,0.2,0.4,-1.5,14.3,-2.7,32.6,8.7*
O=c1oc2ccccc2cc1-c1nc(-c2cccs2)cs1,41.1*,-19.5,-2.8,0.5,-5.3,1.0,11.9,8.6*
O=C(NCCCc1ccccc1)OC1CC2CC1[C@H]1CCCCN1C2 (some centres not stated),6.4,-3.2,0.8,-5.7,nt,-0.9,nt,nt
FC(F)(F)c1ccc(/C=N/n2c(COc3ccccc3)n[nH]c2=S)cc1,50.6*,13.7,-2.9,2.0,-3.2,-5.3,37.2*,8.5*
COc1ccccc1N1CCN(N=Cc2ccccc2Br)CC1,-0.2,-0.9,2.4,2.2,nt,6.6,nt,nt
CCc1cc(C(=O)N=Nc2c(O)[nH]c3ccc([N+](=O)[O-])cc23)c2ccccc2n1,41.6*,0.8,-2.0,1.6,6.2,-7.4,35.2*,22.3*
COC(=O)c1cc(NS(=O)(=O)c2ccc(Cl)c(N3C(=O)c4ccc(C(=O)O)cc4C3=O)c2)cc(C(=O)OC)c1,51.7*,4.2,-2.5,-4.1,7.5,3.1,45.3*,13.3*
CCOC(=O)c1c(NC(=O)c2ccccc2C(=O)O)sc2c1CCCC2,55.2*,7.2,4.2,0.7,-4.3,6.1,46.3*,16.2*
